# Screens: PubChem, Broad Institute
# PAX8 reporter – PAX8 transcriptional activity inhibition. RMG-I TPO-luciferase reporter, SteadyGlo, 24 h. actives 1.2% (n = 360,000). inhibition, % at 12.6 µM;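 active means mean replicate inhibition at least 60% with every replicate also reaching 60%; inconclusive means only one of the two criteria is met; inactive means mean below 60% and not all replicates reaching 60%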;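 further: luciferase light reporting Pax8 driven TPO promoter activity; plate controls were median of neutral control wells for no effect and mitoxantrone controls for full effect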
# Statin myotox sup – suppressors of simvastatin-induced myotoxicity in C2C12 myotubes; ATP luminescence, 48 h; scaled: DMSO 0, geranylgeraniol control 100; rescue of ATP level, % at 7.49 µM; actives 0.78% (n = 330,000);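 active means mean ATP rescue above about 67%, or every replicate alone reaching that limit, limit read from the data, passing the limit was not always enough; inconclusive means no clear call, values can overlap the other calls; inactive means mean under the limit and some replicate under it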;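 further: myotubes were challenged with 10 µM simvastatin during compound exposure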
# HIV Env fusion – inhibitors of HIV Env-mediated cell fusion; HeLa-JRFL Env/CEM21 cell fusion, luciferase; inhibition, % at 12.3 µM; actives 1.1% (n = 360,000);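 active means mean replicate inhibition score of at least 50 and every replicate individually at or above 50; inconclusive means only one of the two criteria met; inactive means mean below 50 and not all replicates reaching 50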;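 further: 0% = plate neutral controls and 100% = maraviroc near 300 nM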
# miR122 inh – miR-122 inhibition in Huh7 cells | activation (reporter increase), % at 12.5 µM | Huh7 miR-122 Renilla luciferase sensor, 48 h; neutral wells = 0, positive control = 100 | actives 0.3% (n = 340,000);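 active means mean replicate activation score at least 90 and every replicate individually at or above 90; inconclusive means only one of the two criteria met; inactive means neither criterion met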;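 further: higher luciferase means less miR-122 activity so hits act as miR-122 inhibitors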
# EWS-Fli inh – EWS/Fli transcriptional activity inhibition. A673 NR0B1-luciferase reporter, viability-normalised. inhibition, % at 12.6 µM. actives 0.67% (n = 350,000). AID 651661;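 active means mean inhibition of at least 50% after viability correction, with every replicate also passing that limit; inconclusive means mean reaches 50% but only one of two replicates passes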;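 further: firefly luciferase signal divided by Alamar Blue viability fluorescence both relative to DMSO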
# INS-1E GSIS act – GLuc luminescence reporter in INS-1E cells, primary screen for activators of glucose-dependent secretion of insulin; INS-1E GLuc reporter insulin secretion, 2-3 h; activation, % at 16.6 µM; actives 0.61% (n = 370,000);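 active means lowest replicate activation of at least 40%, so every replicate reaches that level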;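 further: 0% = median of neutral control wells and 100% = median of IBMX positive control wells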
# * = called active by the depositor; ? = inconclusive; / = no result given; ! = not confirmed by another sample; [ ] = another dose, or the depositor's remark. Only some compounds are listed: those with a hit (about 3.1% of all), similar ones and a draw of the others.
SMILES,PAX8 reporter,Statin myotox sup,HIV Env fusion,miR122 inh,EWS-Fli inh,INS-1E GSIS act
C[C@@H]1CCCCO[C@@H](CN(C)C(=O)Nc2ccc(C(F)(F)F)cc2)[C@H](C)CN([C@H](C)CO)C(=O)c2cc(NS(=O)(=O)c3ccc(F)cc3)ccc2O1,88*,/,-78[16.7 µM],-8[16.7 µM],20,7
O=C1N[C@@H](Cc2c[nH]c3ccccc23)COC(=O)[C@@H](Cc2ccc(F)cc2)CC/C=C/C[C@@H]1CC(=O)N(CCO)Cc1ccccc1,75*,-10,-8,/,10,-11
C/C(=N\NC(=O)C1CC1)c1cccs1,-11,-2,-89,-3,/,27
C[C@H](CO)N1C[C@H](C)[C@@H](CN(C)C(=O)c2ccccc2)OCCCC[C@H](C)Oc2ccc(NC(=O)CCCN(C)C)cc2C1=O,-7,-12,6[16.7 µM],8[16.7 µM],1,26
CNC(=S)N/N=C/c1ccc(-c2ccc(Cl)c([N+](=O)[O-])c2)o1,36,/,7,1,14,46*
O=C(O)c1ccc(S(=O)(=O)N(Cc2ccc(F)cc2)C2CCCCC2)cc1,18,39,13,-3,10,/
Cc1ccc(S(=O)(=O)Nc2ccccc2C(=O)Nc2nc(-c3ccc(F)cc3)cs2)cc1,77*,/,56*,-1,13,-11
N#Cc1nccnc1S(=O)(=O)c1cccs1,102*,/,10,/,16,134*
CC(=O)N(C)C[C@H]1Oc2ncc(-c3cccnc3)cc2C(=O)N([C@H](C)CO)C[C@@H]1C,/,-7,7[16.7 µM],-5[16.7 µM],-5,14
COc1ccc(/C=C2/S/C(=N/S(=O)(=O)Cc3ccccc3)NC2=O)cc1OC,-66,3,-13,54,6,79*
Cc1c(O)ccc2c(-c3ccccc3)cc(=O)oc12,12,-18,33,-1,5,14
CCOc1ccc(-n2c(SCC(=O)Nc3nccs3)nc3c(c2=O)SCC3)cc1,-5,-37,-31,3,19,/
C[C@@H]1CN([C@H](C)CO)C(=O)Cc2cc(NC(=O)CCCCCC(=O)Nc3ccccc3N)ccc2O[C@@H]1CN(C)Cc1ccc(Cl)c(Cl)c1,52,85*,14[16.7 µM],-9[16.7 µM],43,-17
O=C(CC(c1ccccc1)c1ccco1)N1CCOCC1 (configuration not stated),/,128*,/,7,/,49*
COc1ccc2nc(C)cc(SCC(=O)NNC(=O)COc3ccccc3)c2c1,/,-8,25,-11,/,/
CC(C)(C)N1C(=O)[C@H]2[C@@H](c3ccc(Br)cc3)N3C(=O)N(c4ccccc4)C(=O)[C@@]3(Cc3ccccc3)[C@H]2C1=O,12,-20,68*,/,-2,3
CCCn1c(=S)[nH]c2cc(C(=O)N3CCN(C4CCCCC4)CC3)ccc2c1=O,13,21,-4,5,-3,1
C[C@@H]1CN([C@H](C)CO)C(=O)Cc2cc(NS(=O)(=O)c3cn(C)cn3)ccc2O[C@H]1CN(C)Cc1ccc(Cl)c(Cl)c1,-1,26,-4[16.7 µM],-3[16.7 µM],2,6
NS(=O)(=O)c1ccc(CCNc2ncnc3sccc23)cc1,9,-30,49*,5,/,/
COc1ccc(S(=O)(=O)N(C)C[C@H]2OCCCC[C@H](C)Oc3ccc(NC(=O)NC(C)C)cc3C(=O)N([C@H](C)CO)C[C@@H]2C)cc1,-4,/,-36[16.7 µM],-2[16.7 µM],1,-21
CCOc1ccc(C(=O)NC(=S)Nc2ccc(NC(=O)c3ccco3)cc2)cc1[N+](=O)[O-],14,/,-6,/,/,43*
O=C(c1cccc(Cl)c1)c1nn(-c2ccccc2)c(=O)cc1C(F)(F)F,/,105*,/,-9,/,-25
O=C(Cc1cccs1)Nc1ccc(S(=O)(=O)N2CCCCC2)cc1,/,-5,/,132*,/,/
Cc1cc(C)n2nc(NCc3cccc(Br)c3)nc2n1,-10,/,106*,12,/,/
CCOc1ccc(OCCCCN(C)C)cc1,/,90*,/,-2,/,/
SMILES,PAX8 reporter,Statin myotox sup,HIV Env fusion,miR122 inh,EWS-Fli inh,INS-1E GSIS act
Cc1cccc(S(=O)(=O)N(C)C[C@H]2OCc3cn(nn3)CCCC(=O)N([C@@H](C)CO)C[C@H]2C)c1,/,5,-4[16.7 µM],4[16.7 µM],-8,18
Cc1ccc(S(=O)(=O)N(C)C[C@H]2Oc3ccc(NC(=O)CCCCCC(=O)Nc4ccccc4N)cc3CC(=O)N([C@H](C)CO)C[C@H]2C)cc1,-7,4,30[16.7 µM],9[16.7 µM],17,17
O=C(C[C@@H]1CC[C@@H]2[C@H](COC[C@@H](O)CN2C(=O)c2ccccc2)O1)NCc1cccc(F)c1,-12,0,/,-3[16.7 µM],3,4
COc1ccccc1-n1cnc2cc(NCc3ccco3)ccc21,/,73*,42,74,/,/
CCN1C(Nc2ccccc2)=NC[C@@H]1Cc1ccccc1,-5,15,13,3,4,10
COc1ccc([C@H]2CC(=O)C=C(c3ccc(Oc4ccccc4)cc3)C2)cc1OC,41,30,26,-9,20,/
O=S(=O)(c1ccccc1F)N1CC[C@@H]2[C@H]1c1cc(-c3cccc(F)c3)ccc1N[C@@H]2CO,100*,-84,/,34[16.7 µM],29,-10
COc1ccc(NC(=O)Nc2ccc3c(c2)C(=O)N([C@@H](C)CO)C[C@H](C)[C@H](CN(C)CC2CCCCC2)OCCCC[C@H](C)O3)cc1,-11,-279,55*[16.7 µM],2[16.7 µM],9,-9
O=C(C[C@H]1C[C@@H]2c3cc(NS(=O)(=O)c4ccc(F)cc4)ccc3O[C@@H]2[C@H](CO)O1)NCc1ccccn1,-10,3,21[16.7 µM],-1[16.7 µM],-6,2
C/C=C/c1cnc2c(c1)C(=O)N([C@H](C)CO)C[C@H](C)[C@@H](CN(C)S(=O)(=O)c1ccc(F)cc1)O2,/,-28,34[16.7 µM],16[16.7 µM],1,-21
Cc1cc(C)nc(SCc2n[nH]c(=S)n2C)n1,/,92*,/,18,/,/
CCN(CC(=O)Nc1ccccc1OC)C(=O)C1CCCC1,8,0,3,/,-4,68*
COCCOC(=O)N1C(=O)[C@@]2(c3cc(C#Cc4ccc(OC)cc4)ccc31)[C@H](c1ccc(O)cc1)N1[C@H](c3ccccc3)[C@H](c3ccccc3)OC(=O)[C@H]1[C@@H]2C(=O)N1CCCCCCC1,5,/,-363[16.7 µM],/,-19,/
C[C@@H]1CN([C@H](C)CO)C(=O)Cc2cc(NC(=O)CCCCCC(=O)Nc3ccccc3N)ccc2O[C@H]1CN(C)Cc1ccc(-c2ccccc2)cc1,17,135*,26[16.7 µM],-6[16.7 µM],28,5
CC(C)(C)OC(=O)N[C@@H](Cc1ccccc1)c1nnc(S(=O)(=O)Cc2ccccc2)o1,14,/,47,/,/,169*
CC1CCCCN1C(=O)COC(=O)CSc1ccc(C(N)=O)cc1[N+](=O)[O-] (configuration not stated),11,11,/,0,0,45*
Cc1nnc(SCC(=O)NCc2ccco2)n1-c1ccccc1,/,1,?,2,/,/
